Where “and” joins values, the source holds several entries; their conditions need not be identical. Equal entries are not always repeated. Hit rate of the full screen: of about 5,500 compounds, about 2,000 (36%) were called active. Inconclusive results (about 18%) are left out. Cut-off read from the data, not from the text of the source: active = normalized growth mostly below about 0.91 (no sharp cut-off); inconclusive = no clear call, values can overlap the other calls; inactive = mostly above about 0.92. The list shows a part of the results.
Test: chemical genetic growth profiling, strain panel (AID 1159580);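 note: tested at 20 µM; growth read once vehicle control cultures reached saturation at 30 °C; 1 = growth at the plate median or of vehicle wells; lower values mean less growth of the strain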
Details: growth OD

Measured: normalized growth

O=C1C(=O)c2ccccc2C(O)=C1C1CCC(c2ccc(Cl)cc2)CC1 (configuration not stated)
inactive: S. cerevisiae deletion strains, locus YAL013W, strain DEP1, hits give low values 1.01 | S. cerevisiae deletion strains, locus YBR021W, strain FUR4, hits give low values 0.992 | S. cerevisiae deletion strains, locus YBR229C, strain ROT2, hits give low values 0.985 | S. cerevisiae deletion strains, locus YCL029C, strain bik1, hits give low values 0.992 | S. cerevisiae deletion strains, locus YDL035C, strain GPR1, hits give low values 0.993 | S. cerevisiae deletion strains, locus YDL074C, strain BRE1, hits give low values 0.975 | S. cerevisiae deletion strains, locus YDL101C, strain DUN1, hits give low values 0.996 | S. cerevisiae deletion strains, locus YDL134C, strain PPH21, hits give low values 0.983 | S. cerevisiae deletion strains, locus YDL185W, strain tfp1, hits give low values 1.01 | S. cerevisiae deletion strains, locus YDL192W, strain arf1, hits give low values 0.997 | S. cerevisiae deletion strains, locus YDR101C, strain arx1, hits give low values 0.991 | S. cerevisiae deletion strains, locus YDR150W, strain NUM1, hits give low values 1.01 | S. cerevisiae deletion strains, locus YDR162C, strain NBP2, hits give low values 0.997 | S. cerevisiae deletion strains, locus YDR318W, strain mcm21, hits give low values 0.98 | S. cerevisiae deletion strains, locus YDR388W, hits give low values 0.981 | S. cerevisiae deletion strains, locus YDR502C, strain sam2, hits give low values 1 | S. cerevisiae deletion strains, locus YEL061C, strain CIN8, hits give low values 0.996 | S. cerevisiae deletion strains, locus YER110C, hits give low values 0.991 | S. cerevisiae deletion strains, locus YER155C, strain BEM2, hits give low values 0.983 | S. cerevisiae deletion strains, locus YER167W, strain BCK2, hits give low values 1.01 | S. cerevisiae deletion strains, locus YGL078C, strain dbp3, hits give low values 1 | S. cerevisiae deletion strains, locus YGL086W, strain mad1, hits give low values 0.988 | S. cerevisiae deletion strains, locus YGL248W, strain PDE1, hits give low values 0.998 | S. cerevisiae deletion strains, locus YGR078C, strain PAC10, hits give low values 0.996 | S. cerevisiae deletion strains, locus YGR135W, strain pre9, hits give low values 0.991 | S. cerevisiae deletion strains, locus YGR229C, strain SMI1, hits give low values 1 | S. cerevisiae deletion strains, locus YGR252W, strain gcn5, hits give low values 0.946 | S. cerevisiae deletion strains, locus YHR030C, strain SLT2, hits give low values 0.998 and 1.01 | S. cerevisiae deletion strains, locus YHR079C, strain IRE1 (second series), hits give low values 0.987 | S. cerevisiae deletion strains, locus YHR079C, strain IRE1, hits give low values 1.01 | S. cerevisiae deletion strains, locus YHR094C, strain hxt1, hits give low values 0.98 | S. cerevisiae deletion strains, locus YHR129C, strain ARP1, hits give low values 0.988 | S. cerevisiae deletion strains, locus YHR200W, strain rpn10, hits give low values 0.981 | S. cerevisiae deletion strains, locus YIL066C, strain RNR3, hits give low values 0.989 | S. cerevisiae deletion strains, locus YIL073C, strain SPO22, hits give low values 0.884 | S. cerevisiae deletion strains, locus YIL125W, strain kgd1, hits give low values 0.996 | S. cerevisiae deletion strains, locus YIR030C, strain dcg1, hits give low values 0.997 | S. cerevisiae deletion strains, locus YJL095W, strain BCK1, hits give low values 0.949 and 1.01 | S. cerevisiae deletion strains, locus YJL134W, strain LCB3, hits give low values 0.988 | S. cerevisiae deletion strains, locus YJL168C, strain set2, hits give low values 0.977 | S. cerevisiae deletion strains, locus YJL187C, strain SWE1 (second series), hits give low values 0.992 | S. cerevisiae deletion strains, locus YJR043C, strain POL32, hits give low values 1 | S. cerevisiae deletion strains, locus YJR066W, strain TOR1, hits give low values 0.963 | S. cerevisiae deletion strains, locus YJR075W, strain HOC1, hits give low values 0.996 | S. cerevisiae deletion strains, locus YKL009W, strain mrt4, hits give low values 0.997 | S. cerevisiae deletion strains, locus YKL068W, hits give low values 0.997 | S. cerevisiae deletion strains, locus YKL085W, strain MDH1 (second series), hits give low values 0.989 | S. cerevisiae deletion strains, locus YKL085W, strain MDH1, hits give low values 0.989 | S. cerevisiae deletion strains, locus YKL190W, strain CNB1, hits give low values 0.99 | S. cerevisiae deletion strains, locus YKR001C, strain vps1, hits give low values 0.947 | S. cerevisiae deletion strains, locus YLR039C, strain RIC1, hits give low values 0.876 | S. cerevisiae deletion strains, locus YLR058C, strain SHM2, hits give low values 0.988 | S. cerevisiae deletion strains, locus YLR102C, strain apc9, hits give low values 0.988 | S. cerevisiae deletion strains, locus YLR113W, strain HOG1, hits give low values 1.05 | S. cerevisiae deletion strains, locus YLR262C, strain YPT6, hits give low values 0.936 | S. cerevisiae deletion strains, locus YLR268W, strain sec22, hits give low values 0.972 | S. cerevisiae deletion strains, locus YLR330W, strain CHS5, hits give low values 0.988 | S. cerevisiae deletion strains, locus YLR342W, strain FKS1 (second series), hits give low values 0.951 | S. cerevisiae deletion strains, locus YLR371W, strain rom2, hits give low values 1 | S. cerevisiae deletion strains, locus YLR418C, strain cdc73, hits give low values 0.987 | S. cerevisiae deletion strains, locus YML016C, strain PPZ1, hits give low values 0.969 | S. cerevisiae deletion strains, locus YML032C, strain rad52, hits give low values 1.01 | S. cerevisiae deletion strains, locus YML124C, strain tub3, hits give low values 0.994 | S. cerevisiae deletion strains, locus YMR078C, strain ctf18, hits give low values 0.974 | S. cerevisiae deletion strains, locus YMR223W, strain ubp8, hits give low values 0.981 | S. cerevisiae deletion strains, locus YMR263W, strain SAP30, hits give low values 0.999 | S. cerevisiae deletion strains, locus YMR307W, strain GAS1, hits give low values 0.924 | S. cerevisiae deletion strains, locus YNL067W, strain RPL9B, hits give low values 0.997 | S. cerevisiae deletion strains, locus YNL128W, strain TEP1, hits give low values 1.01 | S. cerevisiae deletion strains, locus YNL153C, strain GIM3, hits give low values 0.989 | S. cerevisiae deletion strains, locus YNL183C, strain NPR1, hits give low values 0.977 | S. cerevisiae deletion strains, locus YNL233W, strain BNI4, hits give low values 0.987 | S. cerevisiae deletion strains, locus YNL250W, strain rad50, hits give low values 0.997 | S. cerevisiae deletion strains, locus YNL271C, strain bni1, hits give low values 0.991 | S. cerevisiae deletion strains, locus YNL298W, strain CLA4, hits give low values 0.996 | S. cerevisiae deletion strains, locus YNL322C, strain KRE1, hits give low values 1 | S. cerevisiae deletion strains, locus YNR052C, strain pop2, hits give low values 0.982 | S. cerevisiae deletion strains, locus YOL006C, strain TOP1, hits give low values 0.903 | S. cerevisiae deletion strains, locus YOL012C, strain htz1 1.05 | S. cerevisiae deletion strains, locus YOL147C, strain pex11, hits give low values 0.986 | S. cerevisiae deletion strains, locus YOR061W, strain CKA2, hits give low values 0.98 | S. cerevisiae deletion strains, locus YOR069W, strain VPS5, hits give low values 0.991 | S. cerevisiae deletion strains, locus YOR136W, strain idh2, hits give low values 1 | S. cerevisiae deletion strains, locus YOR144C, strain elg1, hits give low values 0.988 | S. cerevisiae deletion strains, locus YOR184W, strain ser1, hits give low values 0.984 | S. cerevisiae deletion strains, locus YOR231W, strain MKK1, hits give low values 1.03 | S. cerevisiae deletion strains, locus YOR316C, strain cot1, hits give low values 0.991 | S. cerevisiae deletion strains, locus YPL055C, strain LGE1, hits give low values 0.996 | S. cerevisiae deletion strains, locus YPL241C, strain CIN2, hits give low values 0.997 | S. cerevisiae deletion strains, locus YPL256C, strain CLN2, hits give low values 1.03 | S. cerevisiae deletion strains, locus YPR119W, strain clb2, hits give low values 0.984 | S. cerevisiae deletion strains, locus YPR141C, strain kar3, hits give low values 1 | S. cerevisiae deletion strains, locus YPR163C, strain tif3, hits give low values 0.993 | S. cerevisiae deletion strains, locus YPR167C, strain met16, hits give low values 0.995 | S. cerevisiae deletion strains, strain wtn01, hits give low values 0.998 | S. cerevisiae strains, strain wild type, hits give low values 0.999
active: S. cerevisiae deletion strains, locus YNL307C, strain MCK1, hits give low values 0.836
